From PubChem BioAssay (NCATS) come the findings set out here.

Records with an inconclusive call do not appear. Values without a mark were called inactive. Calls of active or inactive are those of the source. Calls follow the shape of the dose curve; as a rule, active = well fitted inhibition curve with a large enough effect; inconclusive = small, poorly fitted or top-dose-only effect; inactive = flat fitted curve, though single readings scatter. *1 amine or outer side, *2 acyl side, *3 side chain or, on linkers, in order; H or OH if unused. Where a SMILES comes first, the peptide text is derived from it. [ ]: non-standard residue; d: D form. X4 = CC(C)=CCc1cc(C(O)C(N[*:1])C(=O)[*:2])ccc1O

The test system of assay [1] is HaCat. Put plainly: Cytotoxic Profiling of Annotated Libraries Using Quantitative High-Throughput Screening (AID 1296008). Also: potency is read from the fitted curve at half-maximal effect. As to max response: % is scaled to controls: 0 for no effect and ±100 for the full control effect. As to conditions: Five cell lines viability, CellTiter-Glo ATP luminescence, 48-72 h; max response: active compounds read low. The procedure, abridged: (§1)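 Compounds were pin-transferred onto cells and incubated 48 or 72 hr at 37 degree Celsius, 95% humidity. CellTiter-Glo was added, plates sat 10 min at room temperature, then ATP-coupled luminescence was imaged as the viability read-out.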
(In ATP-based viability assays light output follows the ATP content of the culture.)

In assay [2] the test system is KB-3-1. The assay is described as above. As to conditions: Five cell lines viability, CellTiter-Glo ATP luminescence, 48-72 h; max response: active compounds read low. In outline:
as §1

The test system of assay [3] is NIH3T3. The description is as above. Conditions: Five cell lines viability, CellTiter-Glo ATP luminescence, 48-72 h; max response: active compounds read low. The procedure, abridged:
as §1

Assay [4] concerns HACAT. The assay is described as follows: qHTS assay to identify novel small-molecules to repurpose for Merkel cell carcinoma treatment (AID 1296009). As to conditions: MCC and control cell lines, CellTiter-Glo viability, 72 h; series mostly up to 44.8 µM. In outline: (§2)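 Luminescence from CellTiter-Glo, read 10 min after addition at room temperature, reported viability following a 72 hr, 37 degree celsius treatment with NPC or MIPE compounds in titration; values normalized to plate controls.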
On the technique in general: Quantitative high-throughput screening tests each substance at several concentrations.

In assay [5] the test system is HEK293T. Described as above. As to conditions: MCC and control cell lines, CellTiter-Glo viability, 72 h; at 44.8 µM (top of the series) unless noted. In outline:
as §2

Assay [6] concerns NIH3T3. The assay is described as above. As to conditions: MCC and control cell lines, CellTiter-Glo viability, 72 h; at 44.8 µM (top of the series) unless noted. In outline: as §2
Also: nearly all actives have a fitted effect of over 60% in size.

With `C=CC(C)(C)c1[nH]c2cc3c(cc2c1CC1NC(=O)C2CCCN2C1=O)C=CC(C)(C)O3` (centres undefined), the call in assay [1] and in assay [3] was inactive. Moreover, the max response in assay [2] is 8.42%. Besides, the Potency result in assay [4] is “inactive”. In addition, the outcome in assay [5] and in assay [6] was “inactive [at 17.4 µM]” each time.
As to `CC1(C)CC[C@]2(C(=O)O[C@@H]3O[C@H](CO)[C@@H](O)[C@H](O)[C@H]3O)CC[C@]3(C)C(=CCC4[C@@]5(C)CC[C@H](O[C@@H]6O[C@H](C(=O)O)[C@@H](O)[C@H](O)[C@H]6O)[C@@](C)(CO)C5CC[C@]43C)C2C1` (some centres undefined), the call in assay [1] was inactive. In addition, the results for the max response in assay [2] and in assay [3] were -0.849% and -2.22%, respectively. Moreover, the outcome in assay [4] was “inactive [at 9.27 µM]”.
Regarding `C[C@@H]1CC[C@]2(C(=O)O[C@@H]3O[C@H](CO)[C@@H](O)[C@H](O)[C@H]3O)CC[C@]3(C)C(=CCC4[C@@]5(C)C[C@@H](O)[C@H](O)[C@](C)(C(=O)O)C5CC[C@]43C)[C@@H]2[C@]1(C)O` (some centres undefined), the molecule was classed as inactive in assay [1]. Further, the results for the max response in assay [2] and in assay [3] were 5.29% and 0.619%, respectively. In addition, the Potency result in assay [4] is “inactive”.
For `COc1c2cc(c(O)c1OC)-c1cc(ccc1O)CCC(O)CCCC2` (centres undefined), the result in assay [1] and in assay [2] was inactive. The max response in assay [3] was -1.69%. Besides, the Potency entry in assay [4] was “inactive”.
On to `O=C(Nc1c(-c2cccs2)nc2ccccn12)c1ccc(Cl)cc1`, for which the result in assay [1] and in assay [2] was inactive. For the same molecule, the max response in assay [3] was -0.375%. In addition, the Potency result in assay [4] is “inactive”.
As for `O=C(/C=C/c1ccccc1)OC[C@]12O[C@H]1[C@@H](O)[C@@H]1C=CO[C@@H](O[C@@H]3O[C@H](CO)[C@@H](O)[C@H](O)[C@H]3O)[C@@H]12`, the molecule was called inactive in assay [1], in assay [2] and in assay [3]. For the same molecule, the Potency entry in assay [4] was “inactive”. The outcome in assay [5] and in assay [6] was “inactive [at 17.4 µM]” in each case.
For the molecule `Cc1ccc(C)c(OCCn2cc(C(=O)O)c3ccccc32)c1`, the call in assay [1] was inactive. The max response in assay [2] is 3.13%; in assay [3], 4.52%. In addition, the Potency result in assay [4] was “inactive”.
For the molecule `COc1ccc([C@@]2(O)c3c(ccc(CC=C(C)C)c3O)NC(=O)[C@@H]2OC)cc1`, the result in assay [1] and in assay [5] was inactive. Further, the max response in assay [2] was 8.3%; in assay [3] it was 4.4%. Also, the Potency entry in assay [4] was “inactive”.
For `NC1(C(=O)NC(CCO)c2ccc(Cl)cc2)CCN(c2ncnc3[nH]ccc23)CC1` (centres undefined), the max response in assay [1] was -41.5%; in assay [2] it was -13.8%. The outcome in assay [3] and in assay [6] was inactive.
`O=C(O)[C@H](Cc1ccc(Nc2nccc3ccncc23)cc1)NC1=C(Br)C(=O)C12CCCCC2`: the molecule was classed as inactive in assay [1] and in assay [2]. Further, in assay [4], the Potency entry was “inactive”.
In the case of `COC1=CC(=O)CC(C)C12Oc1cc(OC)cc(O)c1C2=O` (centres undefined), the max response in assay [1] was 4.13%. The call in assay [2], in assay [3] and in assay [6] was inactive.
Turning to `COc1cc2occc2c(O[C@@H]2O[C@H](CO)[C@@H](O)[C@H](O)[C@H]2O)c1CCC(=O)O`, the max response in assay [1] is 2.4%; in assay [3], 1.36%. In assay [2], the outcome was inactive. Also, the outcome in assay [5] is “inactive [at 17.4 µM]”.
Consider `CC(=O)O[C@@H]1[C@H](O)[C@@H](O[C@@H]2O[C@@H](C)[C@H](O[C@@H]3OC[C@@H](O)[C@H](O[C@@H]4OC[C@@H](O)[C@H](O)[C@H]4O)[C@H]3O)[C@@H](O[C@@H]3O[C@H](CO)[C@@H](O)[C@H](O)[C@H]3O)[C@H]2O)[C@H](OC(=O)[C@]23CCC(C)(C)C[C@H]2C2=CCC4[C@@]5(C)CC[C@H](O[C@@H]6O[C@H](C(=O)O)[C@@H](O)[C@H](O[C@@H]7OC[C@@H](O)[C@H](O)[C@H]7O)[C@H]6O[C@@H]6O[C@H](CO)[C@H](O)[C@H](O)[C@H]6O)[C@@](C)(C=O)C5CC[C@@]4(C)[C@]2(C)CC3)O[C@@H]1C` (some centres undefined), for which the max response is 0.448% in assay [1] and -1.2% in assay [2]. For the same molecule, in assay [3], the call was inactive. For the same molecule, in assay [6], the outcome is “inactive [at 4.96 µM]”.
With `C=C1C(O)CC2C(C(=O)O)=COC(O[C@@H]3O[C@H](COC(=O)/C=C/c4ccc(O)cc4)[C@@H](O)[C@H](O)[C@H]3O)C12` (some centres undefined), the max response in assay [1] is -10.4%; in assay [3] it was -4.95%. The molecule was classed as inactive in assay [2]. Moreover, the outcome in assay [5] was “inactive [at 17.4 µM]”.
As to `COc1cc(O)c2c(c1)C1=C[C@H](O)[C@@H](O)C[C@]1(C)OC2=O`, the figures for the max response in assay [1] and in assay [2] were -2.92% and 9.7%, respectively. The molecule was classed as inactive in assay [3], in assay [5] and in assay [6].
Consider `COc1ccc(N(C)c2nc(C)nc3ccccc23)cc1`, for which the outcome in assay [1] was inactive. Besides, in assay [2], the Potency was 5.2 nM (active). Moreover, the Potency result in assay [4] was “inactive”.
Consider `COC(=O)c1cc(OC)cc(OC)c1C(=O)c1c(OC)cc2c(c1O)C1CCCC(C)(O2)O1` (centres undefined), for which the max response in assay [1] was 3.65%. In addition, the molecule was called inactive in assay [2] and in assay [3]. In addition, the outcome in assay [6] was “inactive [at 17.4 µM]”.
In the case of `COC(=O)CC(C)(O)CC(=O)OCc1ccc(O[C@@H]2O[C@H](CO)[C@@H](O)[C@H](O)[C@H]2O)cc1` (some centres undefined), the max response in assay [1] is 2.19%; in assay [2], 4.52%; in assay [3], -2.06%. In addition, the outcome in assay [5] is “inactive [at 17.4 µM]”.
For `CC(=O)OC1CC2C3(C)CCC(OC(=O)CC(=O)O)C(C)(C)C3CCC2(C)C2(C)CCC(C3(C)CCC(=O)O3)C12` (centres undefined), the max response in assay [1] is 3.4%; in assay [3], 2.16%. For the same molecule, the molecule was classed as inactive in assay [2]. The outcome in assay [5] is “inactive [at 17.4 µM]”.
As for `CC(C)=CCc1cc(C(O)C2NC(=O)CNC(=O)C(Cc3c[nH]c4ccccc34)NC(=O)C3CCCN3C(=O)CNC(=O)C(C(C)C)NC(=O)CNC2=O)ccc1O` (centres undefined) (cyclo(G[X4]GVGPW); configuration not given here), the values for the max response in assay [1] and in assay [2] were -16.9% and 5.04%, respectively. Besides, the molecule was classed as inactive in assay [3]. The outcome in assay [6] is “inactive [at 9.27 µM]”.
